Tests used:
Assay in all cases: log2 ratio of Biotin-Ahx-Ub-VS probe labelling (fragment/DMSO); higher = less target engagement (more negative = stronger competition), active = hit call of the paper (q ≤ 0.05, log2 ratio ≤ -1)
Details in all cases: compound concentration: 200 uM; treatment time: 3 h
USP19 = biological target: T1, USP19 (UniProt O94966)
T1 sequence (whole entry): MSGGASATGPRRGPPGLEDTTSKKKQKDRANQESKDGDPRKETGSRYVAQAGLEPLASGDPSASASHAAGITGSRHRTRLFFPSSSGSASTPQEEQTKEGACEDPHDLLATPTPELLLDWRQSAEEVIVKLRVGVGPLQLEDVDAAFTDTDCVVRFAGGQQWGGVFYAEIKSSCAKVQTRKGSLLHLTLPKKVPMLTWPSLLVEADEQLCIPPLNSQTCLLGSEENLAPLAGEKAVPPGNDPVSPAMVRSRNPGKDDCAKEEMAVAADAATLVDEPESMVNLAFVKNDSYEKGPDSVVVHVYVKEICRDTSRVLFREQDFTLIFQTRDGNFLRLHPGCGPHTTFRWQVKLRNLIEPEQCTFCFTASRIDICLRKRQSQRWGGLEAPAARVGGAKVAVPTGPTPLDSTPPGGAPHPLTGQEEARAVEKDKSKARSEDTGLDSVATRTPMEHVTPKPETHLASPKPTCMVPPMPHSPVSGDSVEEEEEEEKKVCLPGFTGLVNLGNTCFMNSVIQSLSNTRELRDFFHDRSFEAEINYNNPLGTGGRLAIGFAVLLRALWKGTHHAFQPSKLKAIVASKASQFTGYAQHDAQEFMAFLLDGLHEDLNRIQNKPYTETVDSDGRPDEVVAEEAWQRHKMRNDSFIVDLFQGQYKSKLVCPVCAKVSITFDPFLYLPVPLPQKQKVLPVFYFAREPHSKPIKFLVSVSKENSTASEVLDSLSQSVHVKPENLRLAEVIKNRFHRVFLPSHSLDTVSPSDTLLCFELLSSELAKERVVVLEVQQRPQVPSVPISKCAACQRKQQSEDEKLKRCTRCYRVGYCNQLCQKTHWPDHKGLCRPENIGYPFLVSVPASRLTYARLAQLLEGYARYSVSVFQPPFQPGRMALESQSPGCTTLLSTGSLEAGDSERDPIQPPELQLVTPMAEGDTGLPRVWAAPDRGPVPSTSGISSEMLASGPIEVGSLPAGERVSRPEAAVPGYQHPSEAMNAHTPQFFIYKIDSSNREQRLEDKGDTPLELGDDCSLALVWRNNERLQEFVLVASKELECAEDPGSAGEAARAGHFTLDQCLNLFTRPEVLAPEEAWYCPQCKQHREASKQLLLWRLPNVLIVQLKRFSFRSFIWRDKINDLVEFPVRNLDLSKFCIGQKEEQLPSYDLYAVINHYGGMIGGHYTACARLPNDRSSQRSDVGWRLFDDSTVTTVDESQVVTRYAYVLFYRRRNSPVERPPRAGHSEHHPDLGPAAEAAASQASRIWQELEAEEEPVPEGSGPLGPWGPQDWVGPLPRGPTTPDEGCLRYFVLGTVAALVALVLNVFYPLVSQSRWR
Outline: (§1)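 HEK293T lysate in Tris/CHAPS/IGEPAL buffer with protease inhibitors (495 µg per sample) was given fragment at 200 µM or vehicle for 3 h, in triplicate. It then received Biotin-Ahx-Ub-VS at 0.5 µM final for 1 h. Labelled DUBs were NeutrAvidin-enriched, digested with LysC and trypsin, and run by diaPASEF LC-MS/MS. Values are average log2 fragment/vehicle ratios by unpaired t-test on global-median-normalised Spectronaut quantities of proteins with ≥2 unique peptides.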

USP22 = biological target: T2, USP22 (UniProt Q9UPT9)
T2 sequence (whole entry): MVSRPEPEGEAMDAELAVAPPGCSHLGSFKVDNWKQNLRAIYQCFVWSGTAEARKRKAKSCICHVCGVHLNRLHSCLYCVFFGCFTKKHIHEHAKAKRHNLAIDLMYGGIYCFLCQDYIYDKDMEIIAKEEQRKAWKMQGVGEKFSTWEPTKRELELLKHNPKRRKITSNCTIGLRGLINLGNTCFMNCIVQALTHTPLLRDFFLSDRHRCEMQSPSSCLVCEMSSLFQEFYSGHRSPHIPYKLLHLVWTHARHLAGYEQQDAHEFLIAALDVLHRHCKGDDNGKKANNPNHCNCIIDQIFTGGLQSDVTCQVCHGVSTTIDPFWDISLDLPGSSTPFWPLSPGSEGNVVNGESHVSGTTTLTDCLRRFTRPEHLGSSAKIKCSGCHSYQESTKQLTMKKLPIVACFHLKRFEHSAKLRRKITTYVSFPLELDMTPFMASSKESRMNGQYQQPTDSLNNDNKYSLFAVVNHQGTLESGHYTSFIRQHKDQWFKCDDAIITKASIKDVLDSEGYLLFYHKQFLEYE
Outline: as §1

USP24 = USP24 (UniProt Q9UPU5)
Outline: as §1

USP25 = biological target: T3, USP25 (UniProt Q9UHP3)
T3 sequence (whole entry): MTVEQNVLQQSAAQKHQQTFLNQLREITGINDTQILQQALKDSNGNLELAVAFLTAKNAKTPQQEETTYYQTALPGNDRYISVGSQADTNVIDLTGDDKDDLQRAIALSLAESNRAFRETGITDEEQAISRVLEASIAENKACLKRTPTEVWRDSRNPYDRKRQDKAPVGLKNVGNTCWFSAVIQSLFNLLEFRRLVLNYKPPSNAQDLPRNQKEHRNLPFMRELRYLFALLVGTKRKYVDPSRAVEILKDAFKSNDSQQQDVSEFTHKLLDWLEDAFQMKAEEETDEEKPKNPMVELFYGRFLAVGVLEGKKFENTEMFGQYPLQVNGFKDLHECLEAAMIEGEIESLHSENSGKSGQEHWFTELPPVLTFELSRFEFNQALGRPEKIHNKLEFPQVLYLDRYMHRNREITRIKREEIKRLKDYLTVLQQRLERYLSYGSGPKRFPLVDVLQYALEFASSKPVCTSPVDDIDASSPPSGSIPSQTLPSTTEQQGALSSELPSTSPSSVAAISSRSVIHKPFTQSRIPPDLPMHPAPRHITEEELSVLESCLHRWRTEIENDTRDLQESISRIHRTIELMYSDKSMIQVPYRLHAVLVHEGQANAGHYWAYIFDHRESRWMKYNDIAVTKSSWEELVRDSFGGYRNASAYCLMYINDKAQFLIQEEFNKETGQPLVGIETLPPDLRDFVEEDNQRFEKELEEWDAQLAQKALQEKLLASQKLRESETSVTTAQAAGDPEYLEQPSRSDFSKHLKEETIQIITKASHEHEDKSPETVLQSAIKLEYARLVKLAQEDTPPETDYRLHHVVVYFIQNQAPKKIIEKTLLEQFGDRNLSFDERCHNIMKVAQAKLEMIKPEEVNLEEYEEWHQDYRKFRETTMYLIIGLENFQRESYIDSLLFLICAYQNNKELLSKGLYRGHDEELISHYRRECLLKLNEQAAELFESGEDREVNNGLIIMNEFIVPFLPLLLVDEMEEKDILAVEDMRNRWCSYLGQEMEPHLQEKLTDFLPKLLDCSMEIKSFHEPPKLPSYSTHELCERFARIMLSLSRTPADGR
Outline: as §1

USP28 = biological target: T4, USP28 (UniProt Q96RU2)
T4 sequence (whole entry): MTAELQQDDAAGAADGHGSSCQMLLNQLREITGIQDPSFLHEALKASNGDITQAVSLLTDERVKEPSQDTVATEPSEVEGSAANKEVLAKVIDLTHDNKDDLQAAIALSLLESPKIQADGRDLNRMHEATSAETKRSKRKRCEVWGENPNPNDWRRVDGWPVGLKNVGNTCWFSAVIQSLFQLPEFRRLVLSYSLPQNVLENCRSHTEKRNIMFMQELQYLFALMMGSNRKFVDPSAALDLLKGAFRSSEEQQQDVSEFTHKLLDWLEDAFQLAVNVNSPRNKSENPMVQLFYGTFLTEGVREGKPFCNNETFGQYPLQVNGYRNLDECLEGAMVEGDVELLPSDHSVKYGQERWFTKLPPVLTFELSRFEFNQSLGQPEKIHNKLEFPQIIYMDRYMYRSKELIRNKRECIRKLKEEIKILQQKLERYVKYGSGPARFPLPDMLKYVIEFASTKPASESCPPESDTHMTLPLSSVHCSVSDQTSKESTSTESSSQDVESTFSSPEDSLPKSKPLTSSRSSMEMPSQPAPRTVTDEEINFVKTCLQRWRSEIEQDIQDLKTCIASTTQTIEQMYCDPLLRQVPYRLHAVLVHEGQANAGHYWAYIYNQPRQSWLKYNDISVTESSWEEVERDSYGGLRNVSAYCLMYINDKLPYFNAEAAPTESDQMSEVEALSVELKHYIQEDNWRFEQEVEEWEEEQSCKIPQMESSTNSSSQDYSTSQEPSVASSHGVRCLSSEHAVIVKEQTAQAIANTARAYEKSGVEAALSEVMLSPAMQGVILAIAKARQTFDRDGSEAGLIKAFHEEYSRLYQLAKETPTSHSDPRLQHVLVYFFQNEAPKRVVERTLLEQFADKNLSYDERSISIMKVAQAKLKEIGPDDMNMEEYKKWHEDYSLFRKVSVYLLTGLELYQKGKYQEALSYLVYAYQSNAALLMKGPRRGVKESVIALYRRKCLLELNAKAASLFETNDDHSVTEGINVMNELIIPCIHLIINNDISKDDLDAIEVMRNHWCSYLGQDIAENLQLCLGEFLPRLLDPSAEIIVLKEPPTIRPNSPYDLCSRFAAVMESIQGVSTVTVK
Outline: as §1

Measured: log2 ratio of Biotin-Ahx-Ub-VS probe labelling

Sequence of USP24 (Q9UPU5 whole entry): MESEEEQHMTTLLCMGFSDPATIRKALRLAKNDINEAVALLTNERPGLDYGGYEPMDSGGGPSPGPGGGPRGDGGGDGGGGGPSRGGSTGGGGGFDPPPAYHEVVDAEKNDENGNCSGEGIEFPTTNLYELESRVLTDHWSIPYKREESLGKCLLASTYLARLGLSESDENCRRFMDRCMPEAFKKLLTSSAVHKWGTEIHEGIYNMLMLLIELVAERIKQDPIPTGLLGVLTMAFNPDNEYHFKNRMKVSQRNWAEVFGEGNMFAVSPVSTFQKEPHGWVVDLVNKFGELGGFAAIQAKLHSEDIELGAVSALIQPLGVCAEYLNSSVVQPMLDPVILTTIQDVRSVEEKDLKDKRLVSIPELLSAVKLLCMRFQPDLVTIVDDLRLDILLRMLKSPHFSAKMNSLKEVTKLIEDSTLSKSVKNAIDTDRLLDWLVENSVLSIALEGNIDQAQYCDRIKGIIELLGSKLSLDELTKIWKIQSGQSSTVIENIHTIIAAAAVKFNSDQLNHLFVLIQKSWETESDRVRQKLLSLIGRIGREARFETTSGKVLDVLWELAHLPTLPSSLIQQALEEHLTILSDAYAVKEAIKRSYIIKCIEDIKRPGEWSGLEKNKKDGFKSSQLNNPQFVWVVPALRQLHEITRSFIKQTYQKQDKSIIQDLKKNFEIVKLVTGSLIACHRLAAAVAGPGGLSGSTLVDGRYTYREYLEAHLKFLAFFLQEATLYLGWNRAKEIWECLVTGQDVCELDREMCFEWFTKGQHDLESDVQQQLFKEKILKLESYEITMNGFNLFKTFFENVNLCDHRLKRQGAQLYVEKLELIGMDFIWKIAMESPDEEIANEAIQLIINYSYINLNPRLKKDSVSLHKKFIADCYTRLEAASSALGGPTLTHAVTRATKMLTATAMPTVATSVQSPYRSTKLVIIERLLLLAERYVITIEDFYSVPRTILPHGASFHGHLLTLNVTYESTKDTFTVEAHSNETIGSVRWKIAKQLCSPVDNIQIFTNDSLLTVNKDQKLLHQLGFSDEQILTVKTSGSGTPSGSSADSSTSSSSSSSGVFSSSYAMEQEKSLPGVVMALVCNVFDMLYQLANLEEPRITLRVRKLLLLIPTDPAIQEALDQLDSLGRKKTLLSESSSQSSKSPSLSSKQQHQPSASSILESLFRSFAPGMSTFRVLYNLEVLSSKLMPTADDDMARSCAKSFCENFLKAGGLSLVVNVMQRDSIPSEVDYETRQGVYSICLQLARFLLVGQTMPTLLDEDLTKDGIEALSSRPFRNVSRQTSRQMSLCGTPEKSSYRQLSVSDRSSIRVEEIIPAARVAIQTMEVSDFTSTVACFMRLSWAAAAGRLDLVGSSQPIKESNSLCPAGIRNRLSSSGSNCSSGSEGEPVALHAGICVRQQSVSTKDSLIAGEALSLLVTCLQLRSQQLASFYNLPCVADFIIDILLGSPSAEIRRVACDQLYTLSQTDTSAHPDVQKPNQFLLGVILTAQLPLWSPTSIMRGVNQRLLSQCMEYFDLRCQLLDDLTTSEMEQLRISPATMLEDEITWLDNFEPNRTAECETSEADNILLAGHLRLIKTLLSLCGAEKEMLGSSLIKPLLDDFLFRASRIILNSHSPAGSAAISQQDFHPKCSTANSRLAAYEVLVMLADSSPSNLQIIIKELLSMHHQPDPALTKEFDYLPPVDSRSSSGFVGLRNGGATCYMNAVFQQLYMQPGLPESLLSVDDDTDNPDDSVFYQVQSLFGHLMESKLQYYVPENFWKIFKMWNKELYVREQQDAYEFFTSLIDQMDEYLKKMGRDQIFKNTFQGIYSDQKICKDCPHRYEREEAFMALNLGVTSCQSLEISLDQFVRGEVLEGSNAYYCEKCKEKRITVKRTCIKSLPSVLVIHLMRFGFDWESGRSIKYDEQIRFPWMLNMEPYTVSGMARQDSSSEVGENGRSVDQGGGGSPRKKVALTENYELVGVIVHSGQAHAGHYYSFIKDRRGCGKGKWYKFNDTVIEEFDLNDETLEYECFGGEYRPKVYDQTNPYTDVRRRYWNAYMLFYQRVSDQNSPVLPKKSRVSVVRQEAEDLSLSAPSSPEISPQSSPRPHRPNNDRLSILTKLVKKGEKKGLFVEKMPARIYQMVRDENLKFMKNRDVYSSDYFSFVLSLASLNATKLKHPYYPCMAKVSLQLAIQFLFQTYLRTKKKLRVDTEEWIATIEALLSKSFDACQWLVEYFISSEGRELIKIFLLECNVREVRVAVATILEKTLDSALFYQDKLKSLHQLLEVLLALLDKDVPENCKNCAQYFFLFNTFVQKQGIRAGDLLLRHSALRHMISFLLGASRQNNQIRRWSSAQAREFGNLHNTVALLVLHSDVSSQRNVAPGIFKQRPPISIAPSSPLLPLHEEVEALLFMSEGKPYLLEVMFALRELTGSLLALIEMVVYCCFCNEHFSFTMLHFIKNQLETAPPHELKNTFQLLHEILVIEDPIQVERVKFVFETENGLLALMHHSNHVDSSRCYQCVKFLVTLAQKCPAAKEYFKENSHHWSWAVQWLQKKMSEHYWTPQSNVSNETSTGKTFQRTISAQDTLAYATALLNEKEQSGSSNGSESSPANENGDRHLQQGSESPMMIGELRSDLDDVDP

C/C(=C\CNC(=O)CCl)c1cnn(C)c1.Cl
inactive: USP19 -0.404 | USP22 0.026 | USP24 -0.203 | USP25 -0.578 | USP28 -0.395
